Experimental data taken from the supplement of paper PMC6555819.

How the values were obtained:
Test in all cases: PBM binding z-score (relative to random genomic background probes); higher = stronger binding; sequences stand for … in GC…GCGATTGACAGCGTAGAATGAAGG
[1] = tested on: PPARg:RXRa DBDmut IVT, anti-RXR (DBD mutation: RXRa K156A/R161A, NR concentration 270 nM, RXRa partner concentration 90 nM)
Method in brief: (§1)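 Each nuclear receptor dimer, without ligand, was incubated for 1 h on custom Agilent 4×180K protein-binding microarrays. Binding was detected with antibodies against each partner (one per run), and scanned fluorescence was regression-normalized. The binding z-scores are referenced to random human genomic background probes.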

[2] = tested on: PPARg:RXRa IVT, anti-PPARg (NR concentration 270 nM, RXRa partner concentration 90 nM)
Method in brief: as §1

[3] = tested on: PPARg DBDmut:RXRa IVT, anti-PPARg (DBD mutation: PPARg1 K132A/R137A, NR concentration 270 nM, RXRa partner concentration 90 nM)
Method in brief: as §1

[4] = tested on: PPARg DBDmut IVT, anti-PPARg (DBD mutation: PPARg1 K132A/R137A, NR concentration 270 nM)
Method in brief: as §1

[5] = tested on: PPARg homodimer (NR concentration 180 nM)
Method in brief: as §1

[6] = tested on: PXR:RXRa (NR concentration 270 nM, RXRa partner concentration 90 nM)
Method in brief: as §1

[7] = tested on: PXR homodimer (NR concentration 270 nM)
Method in brief: as §1

[8] = tested on: RARa:RXR (NR concentration 270 nM, RXRa partner concentration 90 nM)
Method in brief: as §1

[9] = tested on: RARa homodimer (NR concentration 270 nM)
Method in brief: as §1

[10] = tested on: RARb:RXRa (NR concentration 270 nM, RXRa partner concentration 90 nM)
Method in brief: as §1

[11] = tested on: RARb homodimer (NR concentration 270 nM)
Method in brief: as §1

[12] = tested on: RARg:RXRa (NR concentration 270 nM, RXRa partner concentration 90 nM)
Method in brief: as §1

[13] = tested on: RARg homodimer (NR concentration 270 nM)
Method in brief: as §1

[14] = tested on: RXRa DBDmut IVT, anti-RXR (DBD mutation: RXRa K156A/R161A, NR concentration 90 nM)
Method in brief: as §1

[15] = tested on: RXRa homodimer (NR concentration 180 nM)
Method in brief: as §1

[16] = tested on: THRa:RXRa (NR concentration 90 nM, RXRa partner concentration 90 nM)
Method in brief: as §1

[17] = tested on: THRa homodimer (NR concentration 90 nM)
Method in brief: as §1

[18] = tested on: VDR:RXRa (NR concentration 270 nM, RXRa partner concentration 90 nM)
Method in brief: as §1

[19] = tested on: VDR homodimer (NR concentration 270 nM)
Method in brief: as §1

Sequence	PBM binding z-score [1]	PBM binding z-score [2]	PBM binding z-score [3]	PBM binding z-score [4]	PBM binding z-score [5]	PBM binding z-score [6]	PBM binding z-score [7]	PBM binding z-score [8]	PBM binding z-score [9]	PBM binding z-score [10]	PBM binding z-score [11]	PBM binding z-score [12]	PBM binding z-score [13]	PBM binding z-score [14]	PBM binding z-score [15]	PBM binding z-score [16]	PBM binding z-score [17]	PBM binding z-score [18]	PBM binding z-score [19]
CTACCAAGGTGAACAAGGTCGTTTATTACTATTC	2.67	2.5	0.494	0.322	1.29	3.07	2.38	2.12	0.698	2.26	2.34	1.72	1.55	2.29	1.77	3.26	2.33	6.54	3
ACTATTAGTTGAAACGAGGGCAACCGATAGGTTG	0.662	1.73	1.09	0.692	0.274	2.71	0.569	1.38	0.873	1.27	1.25	1.01	1.11	0.84	0.792	3.41	0.358	1.63	1.1
GCTGCTAGCTCAACTGATGGTCAGCTAAAGCTCG	-0.64	-0.817	-1.66	-1.33	-1.88	-0.933	-1.77	-1.22	-1.08	-0.407	-0.699	-0.731	-0.78	-0.306	-0.88	-0.877	-1.48	-0.797	-1.04
CCTATTAGTTGACCATAAGGGTAACCGAAGCTCG	0.609	0.727	0.109	1.15	1.86	0.536	1.04	0.834	2.48	1.06	1.5	1.01	0.877	0.493	0.639	1.3	1.19	0.776	1.2
CAAACTAGGTCAAGTTCAAAGTCGGTTTGTGCCA	8.65	8.81	3.54	4.23	3.54	5.1	6.98	3.97	1.55	4.88	4.52	5.17	5.92	3.84	4.23	3.52	2.16	4.94	6.29
TCGAGTAGTTTAGTCGGGGCATTCAGCCAACATA	1.24	-0.182	-0.281	-0.699	-0.472	0.139	-0.0137	0.146	-0.408	0.0588	0.253	-0.495	-0.511	0.57	-0.338	0.245	0.214	0.157	0.234
ACTAGCAGGCCGAGGGTCACTCAAGATTAGTCCG	-0.156	1.16	-0.888	-0.885	0.902	1.71	-0.0802	2.32	-0.0933	2.43	2.43	2.41	2.14	0.267	2.49	1.91	-0.126	1.52	0.527
CCCACTGGGCCAAAGGTCATTGATTCCAATGCTC	4.77	6.2	0.334	-0.118	3.86	5.36	1.81	6.34	1.99	4.39	4.72	5.82	4.39	0.468	6.2	3.27	0.821	4.73	2.28
GCTATTAGTTGAAAGGGCAACCGAATGATTCTCG	0.456	1.11	0.0571	0.432	1.15	0.708	0.108	1.38	0.652	2	2.09	1.26	1.37	0.972	1.21	0.664	-0.209	0.531	0.624
GATACAGGGTCAGCTAGCGGCCAGAGTATGGAAA	1.01	2.05	0.0696	-0.868	1.51	2.37	-0.651	3.79	0.418	3.96	2.95	6.02	4.62	1.31	4.36	2.56	-0.0331	2.49	0.352
TATACAGGGTCAAAAGCCAGAGTACGAATGTCGA	1.58	3.89	1.82	1.55	1.9	3.49	0.526	4.49	0.877	3.73	2.74	4.82	4.2	2.54	5.88	3.04	0.446	4.1	2.71
CATTCAGGGTCAGCTAGGCCAGAGTAGGGACGGC	1.6	3.11	2.17	0.968	1.47	2.74	0.0308	3.58	0.262	4.42	3.59	4.64	5.03	2	5.08	3.44	1.31	4.34	1.42
TGAATGAGGTTAAAGATCACGGAACGTGGCGTCG	2.31	3.53	0.896	0.358	0.7	2.94	-0.299	4.67	0.0716	2.18	0.603	2.83	1.49	0.843	5.25	2.72	0.0245	2.22	0.625
ATCGAAAAGTCGACGAGGTGAGTATACACCGTTT	-0.448	0.432	0.0649	0.51	-0.218	0.103	-0.0447	0.451	-0.121	0.388	0.0886	0.532	0.571	-0.248	0.751	1.74	0.716	0.461	-0.201
GTACCAAGGTGTATAGGTCGTTGATGAGTAGGCG	0.000885	0.719	-0.0523	0.342	0.75	0.265	0.0316	0.833	0.17	0.755	0.761	0.597	0.288	0.186	0.791	0.249	-0.307	0.168	0.945
